Measurements published in PubChem BioAssay (EPA / NIEHS).
“And” between values parts separate entries of the source, which are not always exact repeats. Identical values can stand only once. Inconclusive results are not listed. More than one record can exist for a structure, and the calls need not agree. The source made the active and inactive calls. Rule for the calls, unless noted: active = hit-call score of the fitted dose curve at least 0.9, where 1 is the maximum; inconclusive = response in the unintended direction; inactive = score below 0.9.

How the values were obtained:
[1] = read-out: UDP glucuronosyltransferase (UGT1A6), UGT1A6 (gene 54578); assay: LTEA_HepaRG_UGT1A6: Life Technologies and Expression Analysis (LTEA) Assay for UDP glucuronosyltransferase (UGT1A6) using HepaRG (AID 2283539; active = hit-call score of the fitted dose curve at least 0.9, where 1 is the maximum; inactive = score below 0.9); details: mRNA level, 48 h; actives raise or lower the signal
Summary of the method: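 Endpoint is UGT1A6 transcript induction or loss in a human liver cell line, quantified by TaqMan qRT-PCR 48 h after dosing. Concentrations ran from 100 uM downward in half-log steps in 0.5% DMSO; activity was fitted in both directions versus vehicle.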

[2] = read-out: X-box binding protein 1 (XBP1), XBP1 (gene 7494); assay: LTEA_HepaRG_XBP1: Life Technologies and Expression Analysis (LTEA) Assay for X-box binding protein 1 (XBP1) using HepaRG (AID 2283540; active = hit-call score of the fitted dose curve at least 0.9, where 1 is the maximum; inactive = score below 0.9); details: mRNA level, 48 h; actives raise or lower the signal
Summary of the method: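 Human HepaRG monolayers receive test chemical for 48 h across an eight-point half-log series starting at 100 uM. XBP1 mRNA gain or loss is scored against DMSO by qRT-PCR.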

[3] = LTEA_HepaRG_LDH_cytotoxicity: Cytotoxicity Assessment in the Life Technologies and Expression Analysis (LTEA) Assay (AID 2283563);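 for AC50: LDH activity released into spent culture medium as a marker of cell death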
Summary of the method: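 Human HepaRG hepatic cells are treated with test chemicals for 48 h at up to 100 uM in 0.5% DMSO. Cytotoxicity is scored from medium LDH against the vehicle control.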

[4] = ATG_XTT_Cytotoxicity: Cytotoxicity Assessment in the Attagene TRANS-FACTORIAL HepG2 Assay (AID 2283584)
Summary of the method: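 Transfect HepG2 with GAL4-UAS reporter units, dose compound, incubate 24 h, then measure viable cell number by XTT. Fit concentration response against DMSO baseline.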

[5] = TOX21_p53_BLA_p2_viability: Viability Assessment in the Tox21 HCT-116 p53 Agonism Beta-lactamase Assay, Phase 2 (AID 2283591);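 note: actives lower the ATP signal meaning cytotoxicity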
Summary of the method: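 HCT116 p53-bla cells, 4000/well, dosed after 5 h plating (217-fold dilution of DMSO stocks) and incubated 16 h at 37C. Viability taken as cellular ATP by CellTiter-Glo luminescence after 30 min RT; signal loss marks cytotoxicity.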

[6] = target: Cellular tumor antigen p53 (Homo sapiens) (UniProt P04637); assay: TOX21_p53_BLA_p2_ratio: Tox21 HCT-116 p53 Agonism Beta-lactamase Assay, Ratio, Phase 2 (AID 2283592)
Cellular tumor antigen p53 (Homo sapiens), sequence (P04637 whole entry, looked up): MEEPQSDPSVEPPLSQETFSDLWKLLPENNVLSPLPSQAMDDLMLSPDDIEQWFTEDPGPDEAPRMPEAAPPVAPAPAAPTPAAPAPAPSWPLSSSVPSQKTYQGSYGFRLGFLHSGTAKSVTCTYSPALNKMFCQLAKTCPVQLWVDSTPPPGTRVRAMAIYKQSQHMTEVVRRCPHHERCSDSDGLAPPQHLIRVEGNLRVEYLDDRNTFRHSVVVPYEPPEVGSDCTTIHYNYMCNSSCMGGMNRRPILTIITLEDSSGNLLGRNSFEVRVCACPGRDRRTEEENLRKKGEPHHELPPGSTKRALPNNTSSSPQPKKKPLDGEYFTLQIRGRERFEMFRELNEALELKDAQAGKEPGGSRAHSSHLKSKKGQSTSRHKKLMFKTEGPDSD
Summary of the method: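 An inducible beta-lactamase reporter in HCT116 cells signals p53 pathway activation. After 16 h chemical exposure at 37C, cells load CCF4-AM substrate for 2 h at room temperature; activity is the cleaved/uncleaved emission ratio relative to DMSO.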

[7] = TOX21_p53_BLA_p3_viability: Viability Assessment in the Tox21 HCT-116 p53 Agonism Beta-lactamase Assay, Phase 3 (AID 2283593);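 note: cells exposed to compound for 16 h before reading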
Summary of the method: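 HCT116 cells, 4000/well, dosed 5 h after plating by pin transfer (217-fold dilution from DMSO stock) and incubated 16 h at 37C, 5% CO2. Viability read as ATP luminescence with CellTiter-Glo after 30 min at room temperature.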

[8] = target: Cellular tumor antigen p53 (Homo sapiens) (UniProt P04637); assay: TOX21_p53_BLA_p3_ratio: Tox21 HCT-116 p53 Agonism Beta-lactamase Assay, Ratio, Phase 3 (AID 2283596)
Summary of the method: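 HCT116 p53-bla cells (4000/well) given compound in DMSO (217-fold dilution) after 5 h, incubated 16 h at 37C. CCF4-AM substrate 2 h at room temperature; 460/530 nm emission ratio, gain fitted against DMSO.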

[9] = TOX21_p53_BLA_p4_viability: Viability Assessment in the Tox21 HCT-116 p53 Agonism Beta-lactamase Assay, Phase 4 (AID 2283597);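 note: hits lower the luminescence signal meaning cytotoxicity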
Summary of the method: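 Compound exposure of HCT116 cells lasts 16 h at 37C, 5% CO2, with DMSO stocks diluted 217-fold. Cellular ATP is then quantified by CellTiter-Glo luminescence after 30 min at room temperature.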

[10] = target: Cellular tumor antigen p53 (Homo sapiens) (UniProt P04637); assay: TOX21_p53_BLA_p5_ratio: Tox21 HCT-116 p53 Agonism Beta-lactamase Assay, Ratio, Phase 5 (AID 2283599)
Summary of the method: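 HCT-116 p53-bla cells (4000/well) plated 5 h, dosed with compound (217-fold DMSO dilution) for 16 h at 37 C; CCF4-AM substrate 2 h at room temperature. Activity is the 460/530 nm emission ratio (405 nm excitation), fitted in gain-of-signal direction versus DMSO.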

Measured: AC50

CCCN(CCC)c1c([N+](=O)[O-])cc(S(N)(=O)=O)cc1[N+](=O)[O-]
active: [1] 79.1 µM and 78.9 µM | [2] 96.7 µM and 79.1 µM | [3] 76.5 µM and 78.3 µM and 77.5 µM
inactive: [1] | [2] | [4]

CON(C)C(=O)Nc1ccc(Cl)c(Cl)c1
inactive: [1] | [2] | [3] | [4] | [5] | [6] | [7] | [8] | [9] | [10]

CCCCNC(=O)n1c(NC(=O)OC)nc2ccccc21
inactive: [1] | [2] | [3] | [5] | [9]
active: [6] 11 µM and 9.55 µM | [8] 15.9 µM and 15.4 µM | [10] 20.5 µM and 12.3 µM

COC(=O)C=C(C)OP(=O)(OC)OC
inactive: [1] | [2] | [3] | [6] | [10]

Cc1ccc(-c2c(Cl)nc(C#N)n2S(=O)(=O)N(C)C)cc1
active: [1] 27.4 µM | [2] 90.6 µM | [3] 8.94 µM | [5] 68.9 µM | [6] 8.72 µM | [8] 12.1 µM | [9] 71.9 µM | [10] 20.1 µM
inactive: [7]

CC(Oc1ccc(Cl)cc1Cl)C(=O)O (stereo not drawn)
inactive: [1] | [2] | [3] | [5] | [6] | [7] | [8] | [9] | [10]

CCc1nn(C)c(C(=O)NCc2ccc(C(C)(C)C)cc2)c1Cl
active: [1] 37.1 µM | [2] 13.6 µM | [3] 27.3 µM | [5] 46.1 µM | [6] 0.0232 µM | [9] 46.1 µM
inactive: [7] | [8]

Fc1ccc(Oc2ccnc3cc(Cl)cc(Cl)c23)cc1
inactive: [1] | [2] | [3] | [5] | [7] | [9]
active: [6] 79.3 µM | [8] 89.1 µM | [10] 88.9 µM

CCON=C(CC)C1=C(O)CC(c2c(C)cc(C)cc2C)CC1=O (stereo not drawn)
inactive: [1] | [2] | [3] | [5] | [6] | [7] | [8] | [9] | [10]

O=C(O)COc1nc(Cl)c(Cl)cc1Cl
inactive: [1] | [2] | [3] | [5] | [6] | [7] | [8] | [9] | [10]

CCNc1nc(Cl)nc(NCC)n1
inactive: [1] | [2] | [3] | [5] | [6] | [7] | [8] | [9] | [10]

N#Cc1cc(Br)c(O)c(Br)c1
active: [1] 23.5 µM | [2] 10.5 µM | [3] 66.8 µM | [6] 40 µM and 56 µM | [8] 57.5 µM and 55.7 µM | [10] 57.3 µM and 72.4 µM
inactive: [5] | [7] | [9]

CCOc1cc(Oc2ccc(C(F)(F)F)cc2Cl)ccc1[N+](=O)[O-]
inactive: [1] | [2] | [3] | [5] | [6] | [7] | [8] | [9]

COC(=O)c1ccccc1C(=O)OC
inactive: [1] | [2] | [3] | [6] | [7] | [8] | [9] | [10]

CCOC(=O)C(Cl)Cc1cc(-n2nc(C)n(C(F)F)c2=O)c(F)cc1Cl (stereo not drawn)
inactive: [1] | [2] | [3] | [6] | [9]

O=C(Nc1ccccc1)Nc1ccnc(Cl)c1
inactive: [5] | [6] | [7] | [9] | [10]
active: [1] 76.8 µM | [2] 72.1 µM | [3] 39.4 µM | [8] 46.1 µM

CCOC(=O)CC(SP(=S)(OC)OC)C(=O)OCC (stereo not drawn)
inactive: [1] | [2] | [3] | [5] | [6] | [7] | [8] | [9] | [10]
active: [7] 43.3 µM

Cc1c(F)c(F)c(COC(=O)C2C(/C=C(\Cl)C(F)(F)F)C2(C)C)c(F)c1F (stereo not drawn)
inactive: [1] | [2] | [3] | [5] | [6] | [7] | [8] | [9]

C=CCC1=C(C)[C@@H](OC(=O)[C@@H]2[C@@H](C=C(C)C)C2(C)C)CC1=O
inactive: [1] | [2] | [5] | [6] | [7] | [8] | [9] | [10]

N#CC(CCc1ccc(Cl)cc1)(Cn1cncn1)c1ccccc1 (stereo not drawn)
inactive: [6] | [7] | [8] | [10]
active: [1] 81.9 µM | [2] 80.3 µM | [3] 37.5 µM | [5] 56 µM | [9] 39.1 µM

COC(=O)C(C)Oc1ccc(Oc2ccc(Cl)cc2Cl)cc1 (stereo not drawn)
inactive: [1] | [2] | [3] | [5] | [6] | [8] | [9] | [10]

COP(N)(=O)SC (stereo not drawn)
inactive: [1] | [2] | [3] | [5] | [7] | [8] | [10]

COc1nc(C)nc(NC(=O)NS(=O)(=O)c2ccccc2Cl)n1
inactive: [5] | [6] | [8]

CC1=C(C(=O)Nc2ccccc2)SCCO1
inactive: [1] | [2] | [3] | [5] | [6] | [7] | [8] | [9] | [10]

CC1COC(Cn2cncn2)(c2ccc(Oc3ccc(Cl)cc3)cc2Cl)O1 (stereo not drawn)
active: [1] 63.9 µM | [3] 58.7 µM | [5] 78.7 µM | [6] 21.4 µM | [8] 46.1 µM | [9] 71.1 µM | [10] 66.3 µM
inactive: [2] | [7]

CC(C)C1(C)N=C(c2nc3ccccc3cc2C(=O)O)NC1=O (stereo not drawn)
inactive: [1] | [2] | [5] | [6] | [8] | [9] | [10]

O=C(O)c1nc(Cl)ccc1Cl
inactive: [1] | [2] | [3] | [5] | [6] | [7] | [8] | [9] | [10]

CS/C(C)=N/OC(=O)N(C)SN(C)C(=O)O/N=C(\C)SC
inactive: [1] | [2] | [3] | [6] | [8] | [10]
